Activity calls are given as the source filed them. How the calls were made is not given here.
molecular target: Dual specificity protein kinase CLK1 (Homo sapiens) (UniProt P49759); assay: ligand-induced CLK1 melting temperature shift – biophysical, recombinant human kinase, DSF (AID 382); conditions: Recombinant CLK1, thermal shift (DSF), at 10 µM, protein 1.7 µM, buffer 10 mM HEPES, pH 7.5, NaCl 150 mM, with 50 µM L-Arg/L-Glu (1:1), active compounds read high
Sequence (P49759 whole entry, looked up): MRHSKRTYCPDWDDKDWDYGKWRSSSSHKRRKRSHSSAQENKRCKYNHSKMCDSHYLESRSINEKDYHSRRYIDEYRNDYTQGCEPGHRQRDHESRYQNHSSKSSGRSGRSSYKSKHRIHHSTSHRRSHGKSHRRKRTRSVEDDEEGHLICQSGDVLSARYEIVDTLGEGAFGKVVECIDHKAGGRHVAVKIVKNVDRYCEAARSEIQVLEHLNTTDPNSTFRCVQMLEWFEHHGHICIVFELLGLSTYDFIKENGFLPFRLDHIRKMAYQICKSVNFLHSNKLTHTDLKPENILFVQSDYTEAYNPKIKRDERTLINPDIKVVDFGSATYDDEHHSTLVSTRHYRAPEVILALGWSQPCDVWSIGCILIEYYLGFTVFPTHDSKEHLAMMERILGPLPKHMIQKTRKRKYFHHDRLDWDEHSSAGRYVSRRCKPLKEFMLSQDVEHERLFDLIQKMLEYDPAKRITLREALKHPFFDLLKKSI

Tm shift, active:
COc1ccc(Nc2nc(N)c(C(=O)c3ccc(OC)cc3)s2)cc1 4.5 Celsius
Nc1nc(Nc2ccc(F)cc2)sc1C(=O)c1ccccc1 3.3 Celsius
COc1ccc(C(=O)c2sc(Nc3cccc(C(F)(F)F)c3)nc2N)cc1 3.7 Celsius

same assay, conditions: Recombinant CLK1, thermal shift (DSF), at 10 µM, protein 2 µM, buffer 10 mM HEPES, NaCl 150 mM, active compounds read high

Tm shift, active:
O=c1c(O)c(-c2ccc(O)c(O)c2)oc2cc(O)ccc12 7.11 Celsius
O=C1C(=O)C(c2cc(O)c(O)c(O)c2)Oc2cc(O)cc(O)c21 (stereo not drawn) 6.4 Celsius
NCCCn1cc(C2=C(c3c[nH]c4ccccc34)C(=O)NC2=O)c2ccccc21 8.48 Celsius
COc1cc(C2Oc3cc(O)cc(O)c3C(=O)C2=O)ccc1O (stereo not drawn) 6.14 Celsius
O=c1c(O)c(-c2cc(O)c(O)c(O)c2)oc2cc(O)cc(O)c12 6.89 Celsius
O=C1C(=O)C(c2ccc(O)cc2)Oc2cc(O)cc(O)c21 (stereo not drawn) 4.8 Celsius
Brc1c(Br)c(Br)c2n[nH]nc2c1Br 3.97 Celsius
COc1cc2ncnc(Nc3cccc(O)c3)c2cc1OC 4.15 Celsius
Cc1c(O)cc(O)c2c1OC(c1ccc(O)c(O)c1)C(=O)C2=O (stereo not drawn) 4.98 Celsius
O=c1cc(-c2ccccc2)oc2cc(O)cc(O)c12 5.03 Celsius

— PubChem BioAssay AID382 (SGCOxCompounds, 2006)
